The results in this text go back to PubChem BioAssay AID2314 (National Center for Advancing Translational Sciences (NCATS), 2010).

Several values for one entry are separate records, joined by “and”; a condition that tells them apart may be missing. Equal entries are not always repeated. About 37,000 (12%) of roughly 300,000 compounds were called active. The full list was thinned out, with actives kept by preference. A number with no mark means an inactive call. Rule as the data show it: active = max response mostly above about 13% (no sharp cut-off); inactive = mostly below about 14%.

A short description of this test: Cycloheximide Counterscreen for Small Molecule Inhibitors of Shiga Toxin. Also: read at 38.3 µM for the half of the compounds with a filed dose; 0% is about no effect. As to conditions: cell reporter, cycloheximide protein synthesis inhibition counterscreen; stronger effect = higher value.
On to `CC(=O)Nc1nc(C)c(-c2csc(Nc3ccc(S(N)(=O)=O)cc3)n2)s1`, for which the max response is -0.544%.
The value for `O=C(COC(=O)/C=C/c1cn(-c2ccccc2)nc1-c1cccnc1)Nc1ccc(Cl)cc1Cl` was 3.3%.
For `COc1ccc(CCC(C)N2CCc3ccccc3C2)cc1` (centres undefined), the max response was 1.02%.
The figure for `Cc1sc2ncn(CC(=O)NCCCC(=O)N3CCN(c4ccccc4F)CC3)c(=O)c2c1C` is -3.83%.
As to `COc1ccc2[nH]c(C(=O)N3CCN(C)CC3)c(C)c2c1`, the max response was 7.26%.
The value for `CC(=O)Nc1cc2ccc(OC(C)=O)cc2oc1=O` was -3.66%; that for `Cc1ccc2nc(Nc3ccccc3)cc(C)c2c1` was 51.1% (active).
For the compound `O=C(Nc1cccc(Br)c1)c1ccc2snnc2c1`, the max response was 26.9% (active).
In the case of `CCOC(=O)c1cnc(Nc2nc3ccccc3o2)nc1CSC(=S)N1CCCCC1`, the max response is 10.5%.
The figure for `COc1cc(C(=O)NCc2nnc(SCC(=O)Nc3nc4ccc(C)cc4s3)o2)cc(OC)c1OC` is 4.75%; for `Cc1cccn2c(=O)c3cc(C(=O)NC4CCCCC4)sc3nc12` it is 7.47%.
The value for `CNC(=O)c1csc(Cc2c(Cl)sc3ccc(Cl)cc23)n1` was -2.08%; that for `C=CCn1c(-c2sc(-c3ccccc3)nc2C)n[nH]c1=S` was 1.59%; that for `COc1ccccc1-c1nnc(SCC(=O)Nc2ccccc2)o1` was 11.4% (active).
The figure for `COc1ccc(N(C(=O)c2cccnc2)S(=O)(=O)c2ccc(OC)c(OC)c2)cc1` is 1.15%; for `Cc1cc(CN(C)C(=O)c2cc(COc3ccc(C)c(C)c3)on2)n[nH]1` it is 46% (active).
On to `O=S(=O)(Oc1ccccc1C(=S)N1CCOCC1)c1ccc(Cl)cc1`, for which the max response is -1.08%.
The value for `COc1ccc(C(=O)NCCc2ccc(S(N)(=O)=O)cc2)cc1OC` was 9.83%.
The value for `Cc1cccn2c(CN(C)C3CCCc4ccccc43)c(C(=O)N3CCOCC3)nc12` (centres undefined) was -3.53%.
The value for `COc1ccc2c(C)cc3nnnn3c2c1` was -1.91%; that for `O=C(CSc1ccccc1)Nc1nnc(/C=C/c2ccccc2)s1` was 0.905%.
Take `COc1ccccc1NC(=O)C(C)OC(=O)CC1CCCC1` (centres undefined): the max response is 0.793%.
For `Cc1cccc(-n2cnc(C(=O)NNC(=S)Nc3ccccc3)c2)n1`, the max response was -0.715%.
Turning to `COc1ccc(-c2c(C#Cc3ccccc3)c3ccccc3n2C)cc1`, the max response was 40% (active).
The value for `COc1ccc(C(=O)NCC(=O)N/N=C/c2cccnc2)cc1` was -4.37%; that for `O=C(CN1CCN(c2ccc(O)cc2)CC1)NC1CCCc2ccccc21` (centres undefined) was -4.39%; that for `CCN(CC)c1ccc(/C=N/NC(=O)c2cnccn2)c(O)c1` was 28.1% (active).
The figure for `O=C(Nc1ccc2c(c1)OCCO2)c1ccoc1` is 35.3% (active).
The figure for `O=C(OCC#CCSc1nnc(-c2ccncc2)o1)c1sc2ccccc2c1Cl` is -4.75%.
As to `CCOC(=O)CSc1nc(C)c(Oc2ccc(Cl)cc2Cl)c(=O)[nH]1`, the max response was -0.833%.
The value for `O=C(C1=C[C@H](c2ccc(C(F)(F)F)cc2)C[C@H](OCc2ccc(CO)cc2)O1)N1CCN(Cc2ccccc2)CC1` was -1.19%; that for `S=C(Nc1cccnc1)Nc1ccccn1` was -1.56%; that for `NS(=O)(=O)c1ccc(NC(=S)NNC(=O)c2cccs2)cc1` was 29.3% (active).
The value for `CCc1nnc(NC(=O)CCCSc2nc3ccccc3[nH]2)s1` was -1.42%.
Take `COc1cccc(C(=O)Nc2ccc(N3CCN(C(=O)c4ccco4)CC3)cc2)c1`: the max response is -5.64%.
As to `C/C(CCC(=O)OC[C@H]1O[C@H](C#Cc2ccccc2)C=C[C@@H]1Oc1ccc(C)cc1)=N\OC[C@@H](O)[C@H]1O[C@@H]2OC(C)(C)O[C@@H]2[C@H]1O`, the max response is 1.29%.
The figure for `Cc1ccc(NC(=S)N(CCCN2CCC(C)CC2)Cc2ccco2)cc1` is -1.16%.
The value for `CCNC(=S)Nc1cccc(Cl)c1C` was -2.36%.
As to `O=C(N/N=C\c1cc(Br)c(Br)o1)C1COc2ccccc2O1` (centres undefined), the max response is 9.2%.
The figure for `N[C@@H](Cc1c[nH]c2ccccc12)c1nnc(SCc2c(F)cccc2Cl)o1` is -4%; for `Cc1ccc(CSCC2Nc3ccc(C(=O)N4CCN(c5ccc(F)cc5)CC4)cc3NC2=O)cc1` (centres undefined) it is -5.97%.
In the case of `O=C(N/N=C/c1ccco1)c1csc2c1CCCC2`, the max response is 54.4% (active).
For `CC(=O)Nc1ccc(S(=O)(=O)Nc2nc(-c3ccc(C(C)(C)C)cc3)cs2)cc1`, the max response is -0.918%.
The value for `CCn1c(SCC(=O)Nc2nccs2)nnc1-c1ccncc1` was -3.78%; that for `O=C(CSc1ccc(-c2ccccn2)nn1)Nc1ccccc1` was 20% (active); that for `O=C(Nc1ccccc1)N1CCN(C2c3ccccc3-c3ccccc32)CC1` was -0.816%.
The value for `CCCCCCOc1ccc(OC(=O)c2cccnc2)cc1` was 14.6%; that for `Cc1nc2nc(SCC(=O)Nc3cccc(F)c3)[nH]c2cc1Br` was 1.17%.
The value for `O=C(Nc1ccc(CN2CCOCC2)cc1)c1cc(Cl)ccc1Cl` was -1.65%.
For the compound `C/C(=N/NC(=O)C1COc2ccccc2O1)c1ccco1` (centres undefined), the max response is 4.02%.
For `NS(=O)(=O)c1ccc2nc(NC(=O)C3=COCCO3)sc2c1`, the max response is 31% (active).
The figure for `CN(C)c1ccc(NC(=S)N(CCc2ccccc2)C2CC(=O)N(c3c(Cl)cccc3Cl)C2=O)cc1` (centres undefined) is 9.01%; for `C/C(=N\NC(=O)Cc1ccccc1[N+](=O)[O-])c1cccnc1` it is -0.525%; for `COc1cccc(Nc2nnc(SCC(=O)N3CC(C)OC(C)C3)s2)c1` (centres undefined) it is 6%.
The value for `O=C1CS(=O)CN1c1ccc(Oc2ccccc2)cc1` (centres undefined) was -1.61%; that for `Cc1ccc(C(=O)O)cc1-c1ccc(/C=C2\SC(=O)N(CC(=O)Nc3ccc4c(c3)OCO4)C2=O)o1` was -2.31%.
For `Cc1c(CN2CC[C@@H](N3CCN(c4ccccn4)CC3)[C@H](O)C2)[nH]c2ccc(F)cc12`, the max response is 1.28%.
In the case of `COc1ccc(-c2nnc(NC(=O)CS(=O)(=O)c3ccc(Cl)cc3)o2)c(OC)c1`, the max response was 13.7%.
The figure for `COC(=O)c1ccc(NCC(=O)c2ccccc2)cc1` is 29.7% (active); for `OCC1(Cc2ccccc2C(F)(F)F)CCN(Cc2ccncc2)CC1` it is 0.237%; for `COc1ccc(NC(=S)NC2CCS(=O)(=O)C2)cc1` (centres undefined) it is -3.34%.
Consider `Cc1cc(N2CCCC2)n2nc(C)c(-c3ccccc3)c2n1`, for which the max response was 6.19%.
As to `CCOc1cc(C(=O)O)ccc1OCCOc1ccccc1`, the max response was -8.53%.
As to `COc1ccc(SCCN2CCN(CC(C)C)CCC2=O)cc1`, the max response was 4.3% and 7.92%.
With `CC1(C)Cc2c(sc(NC(=O)C(=O)N3CCOCC3)c2C#N)CO1`, the max response was -9.16%.
As for `CC(C)c1ccc(C(=O)NCCCc2ccccc2)cc1`, the max response was 46.9% (active).
The figure for `Cc1ccc2nc(-c3ccncc3)cc(C(=O)Nc3ccc(OC(F)F)cc3)c2c1` is -4.25%; for `CCN1CCN(C(=O)C2CCCN(S(=O)(=O)c3ccc(OC)c(OC)c3)C2)CC1` (centres undefined) it is -4.36%; for `CC1CCN(C(=O)/C(=C\c2ccccc2F)NC(=O)c2ccccc2)CC1` it is 8.12%.
In the case of `CC1(C)CC(CNCCC(c2ccc(F)cc2)c2ccco2)CCO1` (centres undefined), the max response was 0.614%.
The figure for `CCOC(=O)N1CCN(Cc2nc(Cc3cccc(C(F)(F)F)c3)no2)CC1` is 9.29%; for `Cn1c(COc2ccc(Cl)cc2)nc2ccccc2c1=O` it is 31.5%.
The value for `O=C(COC(=O)c1ccccc1C(=O)c1ccccc1)c1ccco1` was 8.15%; that for `Nc1c(C(=O)c2cccs2)sc2nsc(SCCN3CCCCC3)c12` was 24.4% (active).
The figure for `CCOC(=O)COn1c(=O)c(-c2ccc(OCC)cc2)[n+]([O-])c2ccccc21` is 21.8% (active); for `COc1cccc(NC(=O)CN(C)C(=O)Cc2ccc(Cl)cc2Cl)c1` it is -1.79%; for `CS(=O)(=O)N1CCN(C(=O)CSc2ccccc2)CC1` it is -1.13%.
As to `NS(=O)(=O)c1ccc(NC(=O)COC(=O)c2c3c(nc4ccccc24)/C(=C\c2ccc4c(c2)OCO4)CCC3)cc1`, the max response was 42.8% (active).
The figure for `COc1ccc(CNC(=O)C(NS(=O)(=O)c2cccc3nsnc23)C(C)C)cc1` (centres undefined) is 2.57%.
In the case of `O=C1CN(c2nc(-c3ccccc3)c3cc(Br)ccc3n2)c2ccccc2N1`, the max response was -2.03%.
The value for `O=C1NC(c2ccncc2)Nc2sc3c(c21)CCCC3` (centres undefined) was 26.5% (active); that for `O=C(NCc1cn2ccsc2n1)Nc1ccc(Cl)cc1` was 1.41%; that for `COc1ccc(COCCN2CCN(S(=O)(=O)c3ccccc3)CCC2=O)cc1` was -3.54%.
The value for `Cc1ccc(OCc2nnc(NC(=O)OCC(C)C)s2)cc1` was -6.37%.
The figure for `CC(C)NC(=S)NN=C1CCCCCCCCCCC1` is 16.4%.
For the compound `O=C1CSC(c2cccc(F)c2)N1c1ccc(O)cc1` (centres undefined), the max response is -1.44%.
The value for `CCOC(=O)CC1(NC(=O)c2cc(COc3cncc(Cl)c3)on2)CCCCC1` was 11.2% (active); that for `COc1ccc2nc(SCc3ccccc3)nc(C)c2c1` was 55.9% (active).
The figure for `Cc1ccc(-c2nc(-c3cccnc3)sc2CC(=O)Nc2ccc(C)c(Cl)c2)cc1` is 8.82%; for `COC(=O)CCSc1cc([N+](=O)[O-])cc2c1c(C1OCCS1)nn2-c1ccccc1` (centres undefined) it is -3.43%.
The figure for `Brc1c(CSc2nncc3ccccc23)nc2ccccn12` is 38.5% (active); for `CCN(CC(=O)Nc1ccccc1OC)C(=O)Cn1cnc2ccccc2c1=O` it is 1.69%; for `Cc1ccsc1-c1cc(C(=O)O)c2c(ccc3ccccc32)n1` it is 16.2%.
Consider `COc1cc2c(cc1OC)C(C(=O)NCc1ccco1)C1c3ccccc3CCN1C2=O` (centres undefined), for which the max response is -2.13%.
